PubChem BioAssay AID1159580 (chemical genetic matrix, 2015)
Among all 5,500 compounds or so, about 2,000 (36%) were called active. Roughly 18% stayed inconclusive and do not appear here. No stated cut-off is given here; in the data, active means normalized growth mostly below about 0.91 (no sharp cut-off); inconclusive means no clear call, values can overlap the other calls; inactive means mostly above about 0.92. Some of the results follow.

Assay: chemical genetic growth profiling, strain panel (AID 1159580);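 further: tested at 20 µM; growth read once vehicle control cultures reached saturation at 30 °C; 1 = growth at the plate median or of vehicle wells; lower values mean less growth of the strain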
Conditions: growth OD

Measured: normalized growth

ClC1=C(Cl)C2(Cl)C3C4C=CC(C4)C3C1(Cl)C2(Cl)Cl (configuration not stated)
active: S. cerevisiae deletion strains, locus YNL307C, strain MCK1, active compounds read low 0.48
inactive: S. cerevisiae deletion strains, locus YJR075W, strain HOC1, active compounds read low 1.01 | S. cerevisiae deletion strains, locus YKL009W, strain mrt4, active compounds read low 0.953 | S. cerevisiae deletion strains, locus YKL068W, active compounds read low 0.996 | S. cerevisiae deletion strains, locus YKL085W, strain MDH1 (second series), active compounds read low 0.996 | S. cerevisiae deletion strains, locus YKL085W, strain MDH1, active compounds read low 0.996 | S. cerevisiae deletion strains, locus YKL160W, strain elf1, active compounds read low 0.998 | S. cerevisiae deletion strains, locus YKL190W, strain CNB1, active compounds read low 1 | S. cerevisiae deletion strains, locus YKR001C, strain vps1, active compounds read low 0.998 | S. cerevisiae deletion strains, locus YKR026C, strain gcn3, active compounds read low 0.997 | S. cerevisiae deletion strains, locus YKR091W, strain srl3, active compounds read low 0.996 | S. cerevisiae deletion strains, locus YLL001W, strain dnm1, active compounds read low 0.998 | S. cerevisiae deletion strains, locus YLL026W, active compounds read low 1 | S. cerevisiae deletion strains, locus YLL041C, strain sdh2, active compounds read low 0.994 | S. cerevisiae deletion strains, locus YLR027C, strain aat2, active compounds read low 1.01 | S. cerevisiae deletion strains, locus YLR039C, strain RIC1, active compounds read low 0.942 | S. cerevisiae deletion strains, locus YLR058C, strain SHM2, active compounds read low 0.991 | S. cerevisiae deletion strains, locus YLR102C, strain apc9, active compounds read low 1 | S. cerevisiae deletion strains, locus YLR113W, strain HOG1, active compounds read low 0.892 | S. cerevisiae deletion strains, locus YLR221C, strain rsa3, active compounds read low 0.985 | S. cerevisiae deletion strains, locus YLR258W, strain gsy2, active compounds read low 0.997 | S. cerevisiae deletion strains, locus YLR262C, strain YPT6 (second series), active compounds read low 0.94 | S. cerevisiae deletion strains, locus YLR262C, strain YPT6, active compounds read low 0.859 | S. cerevisiae deletion strains, locus YLR268W, strain sec22, active compounds read low 0.98 | S. cerevisiae deletion strains, locus YLR320W, strain mms22, active compounds read low 0.994 | S. cerevisiae deletion strains, locus YLR330W, strain CHS5, active compounds read low 1 | S. cerevisiae deletion strains, locus YLR342W, strain FKS1 (second series), active compounds read low 0.916 | S. cerevisiae deletion strains, locus YLR342W, strain FKS1, active compounds read low 0.995 | S. cerevisiae deletion strains, locus YLR357W, strain rsc2, active compounds read low 1.02 | S. cerevisiae deletion strains, locus YLR370C, strain arc18, active compounds read low 0.997 | S. cerevisiae deletion strains, locus YLR371W, strain rom2, active compounds read low 0.981 | S. cerevisiae deletion strains, locus YLR384C, strain iki3, active compounds read low 0.988 | S. cerevisiae deletion strains, locus YLR418C, strain cdc73, active compounds read low 0.894 | S. cerevisiae deletion strains, locus YML016C, strain PPZ1, active compounds read low 0.998 | S. cerevisiae deletion strains, locus YML032C, strain rad52, active compounds read low 0.976 | S. cerevisiae deletion strains, locus YML120C, strain ndi1, active compounds read low 1 | S. cerevisiae deletion strains, locus YML124C, strain tub3, active compounds read low 0.984 | S. cerevisiae deletion strains, locus YMR058W, strain fet3, active compounds read low 0.999 | S. cerevisiae deletion strains, locus YMR078C, strain ctf18, active compounds read low 0.979 | S. cerevisiae deletion strains, locus YMR125W, strain sto1, active compounds read low 1 | S. cerevisiae deletion strains, locus YMR129W, active compounds read low 0.998 | S. cerevisiae deletion strains, locus YMR205C, strain PFK2, active compounds read low 0.99 | S. cerevisiae deletion strains, locus YMR223W, strain ubp8, active compounds read low 0.949 | S. cerevisiae deletion strains, locus YMR231W, strain pep5, active compounds read low 0.982 | S. cerevisiae deletion strains, locus YMR263W, strain SAP30, active compounds read low 0.999 | S. cerevisiae deletion strains, locus YMR307W, strain GAS1, active compounds read low 1.07 | S. cerevisiae deletion strains, locus YNL067W, strain RPL9B, active compounds read low 1 | S. cerevisiae deletion strains, locus YNL071W, strain lat1, active compounds read low 1.01 | S. cerevisiae deletion strains, locus YNL128W, strain TEP1, active compounds read low 0.992 | S. cerevisiae deletion strains, locus YNL153C, strain GIM3, active compounds read low 1.01 | S. cerevisiae deletion strains, locus YNL183C, strain NPR1, active compounds read low 0.951 | S. cerevisiae deletion strains, locus YNL209W, strain ssb2, active compounds read low 0.997 | S. cerevisiae deletion strains, locus YNL233W, strain BNI4, active compounds read low 0.986 | S. cerevisiae deletion strains, locus YNL248C, strain rpa49, active compounds read low 1.01 | S. cerevisiae deletion strains, locus YNL250W, strain rad50, active compounds read low 0.99 | S. cerevisiae deletion strains, locus YNL271C, strain bni1, active compounds read low 0.99 | S. cerevisiae deletion strains, locus YNL298W, strain CLA4, active compounds read low 0.981 | S. cerevisiae deletion strains, locus YNL322C, strain KRE1 (second series), active compounds read low 0.97 | S. cerevisiae deletion strains, locus YNL322C, strain KRE1, active compounds read low 1 | S. cerevisiae deletion strains, locus YNR049C, strain mso1, active compounds read low 0.995 | S. cerevisiae deletion strains, locus YNR052C, strain pop2, active compounds read low 0.979 | S. cerevisiae deletion strains, locus YOL006C, strain TOP1, active compounds read low 0.969 | S. cerevisiae deletion strains, locus YOL012C, strain htz1 1.09 | S. cerevisiae deletion strains, locus YOL147C, strain pex11, active compounds read low 0.996 | S. cerevisiae deletion strains, locus YOR001W, strain rrp6, active compounds read low 0.993 | S. cerevisiae deletion strains, locus YOR061W, strain CKA2, active compounds read low 1 | S. cerevisiae deletion strains, locus YOR069W, strain VPS5, active compounds read low 0.996 | S. cerevisiae deletion strains, locus YOR070C, strain gyp1, active compounds read low 0.982 | S. cerevisiae deletion strains, locus YOR080W, strain dia2, active compounds read low 0.989 | S. cerevisiae deletion strains, locus YOR083W, strain WHI5, active compounds read low 0.991 | S. cerevisiae deletion strains, locus YOR106W, strain vam3, active compounds read low 0.97 | S. cerevisiae deletion strains, locus YOR136W, strain idh2, active compounds read low 0.98 | S. cerevisiae deletion strains, locus YOR144C, strain elg1, active compounds read low 0.991 | S. cerevisiae deletion strains, locus YOR184W, strain ser1, active compounds read low 0.911 | S. cerevisiae deletion strains, locus YOR231W, strain MKK1, active compounds read low 1.04 | S. cerevisiae deletion strains, locus YOR265W, strain rbl2, active compounds read low 0.991 | S. cerevisiae deletion strains, locus YOR270C, strain vph1, active compounds read low 0.967 | S. cerevisiae deletion strains, locus YOR290C, strain snf2, active compounds read low 0.991 | S. cerevisiae deletion strains, locus YOR316C, strain cot1, active compounds read low 1 | S. cerevisiae deletion strains, locus YPL051W, strain arl3, active compounds read low 1.01 | S. cerevisiae deletion strains, locus YPL055C, strain LGE1, active compounds read low 0.99 | S. cerevisiae deletion strains, locus YPL078C, strain atp4, active compounds read low 1 | S. cerevisiae deletion strains, locus YPL106C, strain sse1, active compounds read low 1 | S. cerevisiae deletion strains, locus YPL240C, strain hsp82, active compounds read low 1 | S. cerevisiae deletion strains, locus YPL241C, strain CIN2, active compounds read low 1.01 | S. cerevisiae deletion strains, locus YPL256C, strain CLN2, active compounds read low 1.04 | S. cerevisiae deletion strains, locus YPR119W, strain clb2, active compounds read low 0.987 | S. cerevisiae deletion strains, locus YPR141C, strain kar3, active compounds read low 0.982 | S. cerevisiae deletion strains, locus YPR163C, strain tif3, active compounds read low 0.981 | S. cerevisiae deletion strains, locus YPR167C, strain met16, active compounds read low 0.977 | S. cerevisiae deletion strains, strain wtn01, active compounds read low 0.983 | S. cerevisiae strains, strain wild type, active compounds read low 1.01
